Laboratory results published in PubChem BioAssay AID1159580 (chemical genetic matrix, 2015).
The campaign covered roughly 5,500 compounds. About 2,000 (36%) were called active. Not shown: some 18% with an inconclusive outcome. Cut-off read from the data, not from the text of the source: active = normalized growth mostly below about 0.91 (no sharp cut-off); inconclusive = no clear call, values can overlap the other calls; inactive = mostly above about 0.92. Some of the results follow.

Assay: chemical genetic growth profiling, strain panel (AID 1159580);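 note: tested at 20 µM; growth read once vehicle control cultures reached saturation at 30 °C; 1 = growth at the plate median or of vehicle wells; lower values mean less growth of the strain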
Conditions: growth OD

Measured: normalized growth

CC[C@H](CCC(C)[C@H]1CCC2C3CCC4C[C@@H](O)CC[C@]4(C)C3CC[C@@]21C)C(C)C (stereo partly drawn)
inactive: S. cerevisiae deletion strains, locus YKL009W, strain mrt4, hits give low values 1.02 | S. cerevisiae deletion strains, locus YKL068W, hits give low values 1.01 | S. cerevisiae deletion strains, locus YKL085W, strain MDH1 (second series), hits give low values 1.01 | S. cerevisiae deletion strains, locus YKL085W, strain MDH1, hits give low values 1.01 | S. cerevisiae deletion strains, locus YKL160W, strain elf1, hits give low values 1.02 | S. cerevisiae deletion strains, locus YKR001C, strain vps1, hits give low values 1.04 | S. cerevisiae deletion strains, locus YKR026C, strain gcn3, hits give low values 0.988 | S. cerevisiae deletion strains, locus YKR091W, strain srl3, hits give low values 0.992 | S. cerevisiae deletion strains, locus YLL001W, strain dnm1, hits give low values 1.01 | S. cerevisiae deletion strains, locus YLL026W, hits give low values 0.991 | S. cerevisiae deletion strains, locus YLL041C, strain sdh2, hits give low values 0.969 | S. cerevisiae deletion strains, locus YLR027C, strain aat2, hits give low values 0.987 | S. cerevisiae deletion strains, locus YLR039C, strain RIC1, hits give low values 0.995 | S. cerevisiae deletion strains, locus YLR058C, strain SHM2, hits give low values 1.01 | S. cerevisiae deletion strains, locus YLR102C, strain apc9, hits give low values 1.01 | S. cerevisiae deletion strains, locus YLR113W, strain HOG1, hits give low values 0.991 | S. cerevisiae deletion strains, locus YLR221C, strain rsa3, hits give low values 1.03 | S. cerevisiae deletion strains, locus YLR258W, strain gsy2, hits give low values 0.988 | S. cerevisiae deletion strains, locus YLR262C, strain YPT6 (second series), hits give low values 0.97 | S. cerevisiae deletion strains, locus YLR262C, strain YPT6, hits give low values 1.02 | S. cerevisiae deletion strains, locus YLR268W, strain sec22, hits give low values 1.02 | S. cerevisiae deletion strains, locus YLR320W, strain mms22, hits give low values 1.02 | S. cerevisiae deletion strains, locus YLR330W, strain CHS5, hits give low values 1.01 | S. cerevisiae deletion strains, locus YLR342W, strain FKS1 (second series), hits give low values 1.01 | S. cerevisiae deletion strains, locus YLR342W, strain FKS1, hits give low values 0.978 | S. cerevisiae deletion strains, locus YLR357W, strain rsc2, hits give low values 0.98 | S. cerevisiae deletion strains, locus YLR370C, strain arc18, hits give low values 0.98 | S. cerevisiae deletion strains, locus YLR371W, strain rom2, hits give low values 1.01 | S. cerevisiae deletion strains, locus YLR384C, strain iki3, hits give low values 0.986 | S. cerevisiae deletion strains, locus YLR418C, strain cdc73, hits give low values 1 | S. cerevisiae deletion strains, locus YML016C, strain PPZ1, hits give low values 1.01 | S. cerevisiae deletion strains, locus YML032C, strain rad52, hits give low values 1.01 | S. cerevisiae deletion strains, locus YML120C, strain ndi1, hits give low values 0.989 | S. cerevisiae deletion strains, locus YML124C, strain tub3, hits give low values 1.01 | S. cerevisiae deletion strains, locus YMR058W, strain fet3, hits give low values 0.967 | S. cerevisiae deletion strains, locus YMR078C, strain ctf18, hits give low values 1.01 | S. cerevisiae deletion strains, locus YMR125W, strain sto1, hits give low values 0.969 | S. cerevisiae deletion strains, locus YMR129W, hits give low values 0.982 | S. cerevisiae deletion strains, locus YMR205C, strain PFK2, hits give low values 1.01 | S. cerevisiae deletion strains, locus YMR223W, strain ubp8, hits give low values 0.988 | S. cerevisiae deletion strains, locus YMR231W, strain pep5, hits give low values 0.975 | S. cerevisiae deletion strains, locus YMR263W, strain SAP30, hits give low values 1.01 | S. cerevisiae deletion strains, locus YMR307W, strain GAS1, hits give low values 0.973 | S. cerevisiae deletion strains, locus YNL067W, strain RPL9B, hits give low values 1 | S. cerevisiae deletion strains, locus YNL071W, strain lat1, hits give low values 0.974 | S. cerevisiae deletion strains, locus YNL153C, strain GIM3, hits give low values 1 | S. cerevisiae deletion strains, locus YNL183C, strain NPR1, hits give low values 0.974 | S. cerevisiae deletion strains, locus YNL209W, strain ssb2, hits give low values 1 | S. cerevisiae deletion strains, locus YNL233W, strain BNI4, hits give low values 1 | S. cerevisiae deletion strains, locus YNL248C, strain rpa49, hits give low values 0.975 | S. cerevisiae deletion strains, locus YNL250W, strain rad50, hits give low values 1 | S. cerevisiae deletion strains, locus YNL271C, strain bni1, hits give low values 1.01 | S. cerevisiae deletion strains, locus YNL298W, strain CLA4, hits give low values 1.02 | S. cerevisiae deletion strains, locus YNL307C, strain MCK1, hits give low values 1.01 | S. cerevisiae deletion strains, locus YNL322C, strain KRE1 (second series), hits give low values 0.982 | S. cerevisiae deletion strains, locus YNL322C, strain KRE1, hits give low values 1 | S. cerevisiae deletion strains, locus YNR049C, strain mso1, hits give low values 0.984 | S. cerevisiae deletion strains, locus YNR052C, strain pop2, hits give low values 1.02 | S. cerevisiae deletion strains, locus YOL012C, strain htz1 0.67 | S. cerevisiae deletion strains, locus YOL147C, strain pex11, hits give low values 1 | S. cerevisiae deletion strains, locus YOR001W, strain rrp6, hits give low values 0.949 | S. cerevisiae deletion strains, locus YOR061W, strain CKA2, hits give low values 1.02 | S. cerevisiae deletion strains, locus YOR069W, strain VPS5, hits give low values 1.01 | S. cerevisiae deletion strains, locus YOR070C, strain gyp1, hits give low values 1.02 | S. cerevisiae deletion strains, locus YOR080W, strain dia2, hits give low values 0.988 | S. cerevisiae deletion strains, locus YOR083W, strain WHI5, hits give low values 1.03 | S. cerevisiae deletion strains, locus YOR106W, strain vam3, hits give low values 0.998 | S. cerevisiae deletion strains, locus YOR136W, strain idh2, hits give low values 1.01 | S. cerevisiae deletion strains, locus YOR144C, strain elg1, hits give low values 1.01 | S. cerevisiae deletion strains, locus YOR184W, strain ser1, hits give low values 1.02 | S. cerevisiae deletion strains, locus YOR231W, strain MKK1, hits give low values 1.01 | S. cerevisiae deletion strains, locus YOR265W, strain rbl2, hits give low values 1.02 | S. cerevisiae deletion strains, locus YOR270C, strain vph1, hits give low values 0.979 | S. cerevisiae deletion strains, locus YOR290C, strain snf2, hits give low values 0.995 | S. cerevisiae deletion strains, locus YOR316C, strain cot1, hits give low values 1.01 | S. cerevisiae deletion strains, locus YPL051W, strain arl3, hits give low values 0.995 | S. cerevisiae deletion strains, locus YPL055C, strain LGE1, hits give low values 1 | S. cerevisiae deletion strains, locus YPL078C, strain atp4, hits give low values 0.989 | S. cerevisiae deletion strains, locus YPL106C, strain sse1, hits give low values 0.994 | S. cerevisiae deletion strains, locus YPL240C, strain hsp82, hits give low values 0.987 | S. cerevisiae deletion strains, locus YPL241C, strain CIN2, hits give low values 1 | S. cerevisiae deletion strains, locus YPL256C, strain CLN2, hits give low values 1.02 | S. cerevisiae deletion strains, locus YPR119W, strain clb2, hits give low values 1.01 | S. cerevisiae deletion strains, locus YPR141C, strain kar3, hits give low values 1.01 | S. cerevisiae deletion strains, locus YPR163C, strain tif3, hits give low values 1.01 | S. cerevisiae deletion strains, locus YPR167C, strain met16, hits give low values 1 | S. cerevisiae deletion strains, strain wtn01, hits give low values 1.02 | S. cerevisiae strains, strain wild type, hits give low values 1.01
